HER2 expr 66K: Her2 kinase expression inhibition; AID 645; HER2 level % of control, % at 10 µM; SKBR-3 HER2 protein level, AlphaScreen, 18-24 h; active compounds read low; P04626; 65,000 tested, 0.69% active;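 active means HER2 level under 5% of the carrier-only control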;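 further: 100% = DMSO carrier and 0% = 500 nM PU-H71 HSP90 inhibitor; lower value means stronger loss of Her2 protein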
PLAP activator: human PLAP activation. P05187. purified PLAP enzyme, luminescent substrate read-out; active compounds read high. activation fold at 20 µM. 96,000 tested, 1.2% active; in the data active means activation fold above about 2
Cav32 inh: blocks human Cav3.2 T-type calcium channel | Cav3.2-expressing cells, Fluo-4 calcium fluorescence FDSS; active compounds read low | B-score at 10 µM | 100,000 tested, 4% active;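 active means single-dose well whose peak fluorescence ratio is a statistical outlier from its plate by either plate-standardised score or position-corrected B-score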
M1 antagonist: blocks the rat M1 muscarinic receptor response to acetylcholine. AID 628. 64,000 tested, 3.4% active. P08482. CHO-M1 cells, Fluo-4 calcium, ACh EC80 antagonist mode; active compounds read low. B-score at 10 µM;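 active means calcium fluorescence response, raw or row-and-column corrected B-score, differing from the plate sample mean either way at a set confidence level, mostly lower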
Target sequence (P08482 whole entry, looked up): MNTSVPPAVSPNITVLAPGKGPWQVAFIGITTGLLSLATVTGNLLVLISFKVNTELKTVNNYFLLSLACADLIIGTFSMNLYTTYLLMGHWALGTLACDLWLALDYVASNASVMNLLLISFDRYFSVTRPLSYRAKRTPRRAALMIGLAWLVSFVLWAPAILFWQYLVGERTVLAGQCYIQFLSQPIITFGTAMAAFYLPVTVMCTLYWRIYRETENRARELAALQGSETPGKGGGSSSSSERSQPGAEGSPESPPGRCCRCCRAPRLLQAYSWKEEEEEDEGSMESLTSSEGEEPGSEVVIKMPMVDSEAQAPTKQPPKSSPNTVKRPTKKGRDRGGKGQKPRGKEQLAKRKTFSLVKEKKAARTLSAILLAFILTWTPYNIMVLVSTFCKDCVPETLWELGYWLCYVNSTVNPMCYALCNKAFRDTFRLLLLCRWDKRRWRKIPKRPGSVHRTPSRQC
M1 agonist: agonists of M1 muscarinic receptor. CHO-M1 cells, Fluo-4 calcium fluorescence, agonist mode; active compounds read high. B-score at 10 µM. 64,000 tested, 3% active;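 active means fluorescence rise, raw or as B-score row- and column-corrected plate score, outside the 99.7% band of its plate's samples, either direction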
* = called active by the depositor; nt = no result given. This is a sample that favours compounds with a hit; in the whole collection about 7.9% have one here.

SMILES	HER2 expr 66K	PLAP activator	Cav32 inh	M1 antagonist	M1 agonist
CC(C)CC(C(=O)NCc1ccccn1)N1C(=O)c2ccccc2C1=O (stereo not given)	115	1.2	0.11	0.46	0.26
O=C(NCc1ccc(Cl)cc1)c1cc(-c2ccco2)on1	77	1	nt	-0.34	0.26
O=C1CC(c2nc3ccccc3[nH]2)CN1c1cccc(C(F)(F)F)c1 (stereo not given)	145	nt	-5.4*	-0.4	-0.35
CCOc1ccc(OCCCCNCCN)cc1	nt	1.2	nt	nt	nt
CC(C)OC(=O)CC(=O)c1sc2nc3c(cc2c1N)CN(C)CC3	123	1.4	-0.33	0.055	7.3*
CC1=C(CC/C(C)=N/NC(N)=S)C(C)(C)CCC1	nt	nt	-1.8	nt	nt
CCOC(=O)Cn1cc(C(=O)c2ccco2)c2ccccc21	76	1	-1.2	0.7	0.12
CC(=O)NC1C(=O)Nc2c(C)cc(C)cc21 (stereo not given)	nt	1	0.21	nt	nt
C=CC[C@@H]1C=C(C)C[C@H](C)C[C@H](OC)[C@H]2O[C@@](O)(C(=O)C(=O)N3CCCC[C@H]3C(=O)O[C@H](/C(C)=C/[C@@H]3CC[C@@H](O)[C@H](OC)C3)[C@H](C)[C@@H](O)CC1=O)[C@H](C)C[C@@H]2OC	nt	nt	-4.1	nt	nt
COc1ccc(/C=C2\CCc3ccccc3C2=O)cc1Cn1nc(C)cc1C	nt	1.6	-4.3*	nt	nt
O=C(Oc1c(Cl)cc(Cl)c2cccnc12)c1ccco1	nt	2.1*	-1.8	nt	nt
O=C(Cc1ccc(S(=O)(=O)N2CCCC2)s1)Nc1nc2c(s1)CCCC2	78	1.3	-3.8*	-0.15	-0.2
CCCOc1ccccc1Cn1c(=O)oc2ccc(C)cc21	101	0.5	-5.6*	0.53	0.32
CC(=O)NC(Cc1ccccc1C)C(=O)NC1CCN(c2c3c(nc4ncnn24)CCC3)CC1 (stereo not given)	90	nt	nt	0.31	0.66
CCOC(=O)c1ccc(Nc2cc(C)nc3ncnn23)cc1	87	2*	0.35	-0.37	-1.3
Cn1c(C(=O)N2CCCCCC2)cc2c(=O)n(C)c3ccccc3c21	76	1.5	0.4	0.32	0.57
Cc1cnn(CCC(=O)NNC(=S)Nc2ccc(F)cc2)c1	nt	2.3*	0.8	nt	nt
CCOC(=O)C(C(=O)Nc1ccccc1)C1CCCCC1 (stereo not given)	113	0.8	-1.2	-0.26	-0.46
CN1CC(c2ccccc2)C2(SC(=S)N(Cc3ccco3)C2=O)C12C(=O)Nc1ccccc12 (stereo not given)	nt	1	-4.7*	nt	nt
Cc1cc2c3c(c1)C1(SCC(=O)N1c1ccc(F)cc1)C(=O)N3C(C)(C)CC2C (stereo not given)	nt	1.7	-3.4*	nt	nt
O=C(C1CCN(S(=O)(=O)c2cccc3cccnc23)CC1)N1CCN(c2ccccn2)CC1	86	1.3	nt	-1.1	3.6
Cc1ccc(-c2c3c(nc4sc(C(N)=O)c(N)c24)CCC3)cc1	nt	0.9	0.63	nt	nt
COc1ccc2nc(NC(=O)CN(c3ccc(C)cc3)S(=O)(=O)c3c(C)nn(C)c3C)sc2c1	69	1.5	-3.1	0.31	-0.34
CC(C)C(=O)NC(Nc1cccc2cccnc12)C(Cl)(Cl)Cl (stereo not given)	nt	1	-5.1*	nt	nt
Cc1nc2scc(-c3cccs3)c2c(=O)n1-n1cccc1	70	0.9	-3	0.5	0.31
SMILES	HER2 expr 66K	PLAP activator	Cav32 inh	M1 antagonist	M1 agonist
CCC1=C(OC(=O)N(CC)CC)N2C(=O)OC(=NCCc3c[nH]c4ccccc34)[C@]2(Cc2ccccc2)[C@H]2C1=CC[C@H]1C(=O)NC(=O)[C@H]12	nt	nt	-2.2	nt	nt
COc1ccc(N(CC(=O)Nc2cccc(C(F)(F)F)c2)S(C)(=O)=O)cc1	nt	nt	-3.3*	nt	nt
COc1ccc2c(c1OC)C(=O)N1c3ccccc3COC21 (stereo not given)	96	0.9	-1.1	0.21	0.099
CCCCN(Cc1ccccc1)c1ncnc2nc[nH]c12	106	2.1*	-2	0.017	0.22
S=c1[nH]nc(-c2ccncc2)n1Cc1ccccc1	118	2*	0.48	0.41	0.6
O=C1c2ccccc2C(Nc2ccc(F)c(Cl)c2)N1Cc1ccco1 (stereo not given)	92	0.9	-6*	-0.58	-0.59
CCCNC(=O)c1ccccc1NC(=O)c1ccccc1N(C)S(C)(=O)=O	nt	nt	0.067	nt	nt
Cc1ccc(S(=O)(=O)N2CCC(C(=O)NNS(=O)(=O)c3ccc(Cl)cc3)CC2)cc1	nt	1.3	-1.9	nt	nt
O=C(NC(NC(=S)Nc1ccccc1)C(Cl)(Cl)Cl)c1cccc(Cl)c1 (stereo not given)	nt	0.8	-1.6	nt	nt
O=C(O)c1ccc(CSc2nnc(SCc3ccccc3)s2)cc1	nt	1.2	-6.6*	nt	nt
CCCc1nc2ccccc2n1CCOc1ccccc1	nt	1	-5.3*	nt	nt
CCOc1ccc(N(C(=O)/C=C/C(=O)Nc2cc(C)on2)C(C(=O)NC2CCCC2)c2ccccc2C)cc1 (stereo not given)	nt	1.3	-5.4*	nt	nt
COc1ccc2nc(Nc3nc(C)c(CCC(C)C)c(=O)[nH]3)nc(C)c2c1	117	2.3*	-5.4*	-0.26	-0.63
O=C(c1ccc(Br)s1)N1CCN(C/C=C/c2ccccc2)CC1	nt	2*	-1.1	nt	nt
CCOC(=O)C1=C(C)N=c2s/c(=C/c3ccccc3)c(=O)n2C1c1ccc(OC)c(OC)c1 (stereo not given)	nt	1	-0.33	nt	nt
COc1ccc(Nc2nc(N3CCCC3)c3ccccc3n2)cc1	-5.6*	1.2	nt	-0.21	-0.89
COc1ccccc1NC(=O)CSC(N)=O	nt	1.2	-2.8	nt	nt
CCOC(=O)CSc1nnc(-c2ccc(OC)cc2OC)o1	102	1	0.7	-0.089	-0.42
CCOCCn1c(SCc2c(F)cccc2Cl)nc2c1c(=O)[nH]c(=O)n2C	116	0.7	0.39	0.49	-0.27
CCOC(=O)c1c(NC(=O)CSc2nnc(CNc3ccc(OC)cc3)n2C)sc(C)c1C	79	1.5	-6.6*	-0.48	0.48
Cc1nnc(SCc2ccc(C(=O)O)cc2)s1	nt	1.1	1.5	nt	nt
CCCNC(=O)CN1C(=O)NC2(CCCc3cc(OC)ccc32)C1=O (stereo not given)	nt	0.9	0.017	nt	nt
O=C(Nc1nnc(C2CC2)o1)c1ccc(S(=O)(=O)N2CCCc3ccccc32)cc1	84	2.5*	nt	0.16	-0.013
CCOc1ccccc1NC(=O)C1CCCCN1S(=O)(=O)c1ccc(F)cc1 (stereo not given)	nt	0.9	-1.7	nt	nt
N#CC1(c2ccccc2)CCC(=NO)CC1 (stereo not given)	76	0.9	nt	-0.61	0.0035
SMILES	HER2 expr 66K	PLAP activator	Cav32 inh	M1 antagonist	M1 agonist
O=C(NNC(=S)Nc1ccccc1)c1ccncc1	nt	2*	nt	nt	nt
Cc1ccccc1C(=O)Oc1cccc(Nc2ncnc3ccccc23)c1	nt	nt	-4.8*	nt	nt
O=C1CC(NCCC2=CCCCC2)C(=O)N1c1cccc(Cl)c1Cl (stereo not given)	nt	1.4	-3.4*	nt	nt
Cc1ccc(C(N)=S)c(C)c1	71	nt	0.57	0.49	-0.43
Cc1cc(O)ccc1Nc1nc2ccccc2nc1Nc1ccc(O)cc1C	113	1.3	-0.34	-0.23	-0.75
CCCc1ccc(Oc2cn[nH]c2-c2ccc(O)cc2O)cc1	94	1.8	-3.5	0.04	-0.41
COc1cc(C(=S)N2CCCC2)cc(OC)c1O	nt	1	0.074	nt	nt
